# Screens deposited in PubChem by National Center for Advancing Translational Sciences (NCATS).
# BAZ2B inh: qHTS Assay for Inhibitors of BAZ2B. Bromodomain adjacent to zinc finger domain protein 2B (Homo sapiens), Q9UIF8. AlphaScreen BAZ2B-H3K14Ac peptide displacement. Potency, µM (highest dose often 114 µM), inactives show top-dose activity change, negative = inhibition, most hits filed as inhibitors. 4.4% of 360,000 active. AID 504333, 2011; note: potency is the fitted concentration of half-maximal effect; % is set by controls: 0 for no effect and ±100 for the full control effect; nearly all actives have a fitted effect of over 60% in size
#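 Protein-peptide AlphaScreen: BAZ2B 50 nM, b-H3K14Ac 50 nM, 1x PBS pH 7.4 + 0.01% Tween-20. Preincubation 30 min RT; cpd 30 min RT (top 110 uM); beads 20 min RT, light-protected.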
# PI5P4K alpha inh: qHTS for Inhibitors of phosphatidylinositol 5-phosphate 4-kinase (PI5P4K) | PI5P4Kalpha enzyme, ADP-Glo luminescence, 60 min; active compounds read low | max response, % | 1.2% of 330,000 active | AID 652105, 2013; active = max response of -50% or lower; inconclusive = between -30% and -50%; inactive = -30% or higher; note: value at the top dose of about 77 µM; % is set by controls: 0 for no effect and ±100 for the full control effect
#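 Quantitative HTS of the MLSMR library against PI5P4Kalpha with substrate. ATP added last at 5 microM final; room temperature, 60 minutes. Remaining ATP depleted, ADP converted and read as luminescence.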
# HP1b binding inh: HTS for Inhibitors of HP1-beta Chromodomain Interactions with Methylated Histone Tails; Chromobox protein homolog 1 (Homo sapiens), P83916; AlphaScreen HP1-beta / biotin-H3K9me3 peptide binding; Potency, µM (titrated, usually from 114 µM), without a hit: top-dose activity change, negative = inhibition, usual class: inhibitors; 0.56% of 390,000 active; AID 540317, 2011; note: potency is the fitted concentration of half-maximal effect; nearly all actives have a fitted effect of over 70% in size
# Target sequence (P83916 whole entry, looked up): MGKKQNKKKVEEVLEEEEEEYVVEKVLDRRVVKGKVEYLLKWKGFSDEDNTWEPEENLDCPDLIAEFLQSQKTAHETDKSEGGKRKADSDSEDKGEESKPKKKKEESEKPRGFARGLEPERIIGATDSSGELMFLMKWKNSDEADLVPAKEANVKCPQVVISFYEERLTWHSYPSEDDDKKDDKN
#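 HP1-beta protein (50 nM final) preincubated 30 min at room temperature with biotinylated H3(1-18)K9me3 peptide (50 nM) in PBS pH 7.4, 0.01% Tween-20, then compound added for 30 min. AlphaScreen streptavidin donor/nickel chelate acceptor beads (10 ug/mL final), 30 min dark, luminescence read.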
# PLK1 PBD inh: qHTS for Inhibitors of PLK1-PDB (polo-like kinase 1 - polo-box domain): Primary Screen | Serine/threonine-protein kinase PLK1 (Homo sapiens), P53350 | Plk1 PBD binding of FITC phosphopeptide, fluorescence polarization | Potency, µM, for the others: max response, negative = inhibition, usual class: inhibitors | 2.8% of 360,000 active; note: potency is the fitted concentration of half-maximal effect; series mostly up to about 57 µM; % is set by controls: 0 for no effect and ±100 for the full control effect; nearly all actives have a fitted effect of over 65% in size
# KAT2A inh: qHTS Assay for Inhibitors of GCN5L2; Potency, µM (highest dose often 58.9 µM), without a hit: top-dose activity change, negative = inhibition, hits mostly inhibitors; GCN5L2 HAT assay, ThioGlo1 CoA-SH fluorescence; 0.21% of 390,000 active; note: potency is the fitted concentration of half-maximal effect; % is set by controls: 0 for no effect and ±100 for the full control effect
#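 ThioGlo1-coupled HAT assay: 20nM GCN5L2, 70uM acetyl-CoA, 75uM H3(1-25) peptide, pH 7.5. Fluorescence read at 340/540nm at start and after 20 min at room temperature.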
# JMJD2A Tudor inh: qHTS Assay for Inhibitors of JMJD2A-Tudor Domain. Lysine-specific demethylase 4A (Homo sapiens), O75164. AlphaScreen JMJD2A-Tudor / H3K4me3 peptide binding. Potency, µM (top dose mostly 114 µM), for the others: top-dose activity change, negative = inhibition, actives largely listed as inhibitors. 4.4% of 390,000 active; note: potency is the fitted concentration of half-maximal effect; % is set by controls: 0 for no effect and ±100 for the full control effect; nearly all actives have a fitted effect of over 50% in size
# An asterisk follows results filed as active; u = inconclusive; x = no result given; [ ] = dose if it differs, or a comment. This is a sample that favours compounds with a hit; in the whole collection about 7% have one here. Unless noted, calls come from the whole dose curve; as a rule, active = well fitted curve in the direction sought with a large enough effect; inconclusive = small, poorly fitted or top-dose-only effect, or another doubt; inactive = no such curve, though single readings can be large; an effect the other way counts as inactive or inconclusive.
SMILES,BAZ2B inh,PI5P4K alpha inh,HP1b binding inh,PLK1 PBD inh,KAT2A inh,JMJD2A Tudor inh
O=C(O)c1cccc(Sc2cc(Cl)ccc2C(=O)O)c1,56.2µM*,-22.4,23.5%,-22.0%,-6.0%,89.1µM*
CC1CCCN(C(=O)C2CCN(CC(C)c3ccccc3)CC2)C1 (stereo not drawn),-28.4%,1.0,u,-1.7%,-4.7%,3.55µM*
CCOC(=O)c1ccc(N/C(=N\S(=O)(=O)c2ccccc2C)c2ccccc2)cc1,-29.4%,-2.6,5.1%,-6.8%,-2.1%,-20.7%
COc1ccc(CC(=O)NCc2n[nH]c(=S)n2-c2ccc(F)cc2)cc1,-17.6%,6.2,31.2%,u,3.5%,50.1µM*
CN(C)S(=O)(=O)c1ccc(N2CCOCC2)c(C(=O)NCc2ccc3c(c2)OCO3)c1,2.8%,3.0,23.2%,-19.5%,-1.4%,-7.7%
COc1ccccc1C=C1SC(=S)NC1=O,x,-71.7*,-16.3%,26.7µM*,x,-20.8%
O=C(Cn1nnc(-c2ccccc2F)n1)N1CCCCC1,2.8%,-5.1,42.5%,-1.1%,u,4.5%
CN(C)CCSc1nc(-c2ccccc2)nc2c1COC(C)(C)C2,0.1%,x,-6.2%,-7.5%,0.4%,-27.6%
[S-]C(=Nc1ccc(Cl)cc1)N[n+]1ccccc1,-3.2%,-8.7,-35.1%,16.8µM*,-29.7%,-31.8%
COc1ccc(OC)c(/C(C)=N/Nc2ccc(C(=O)O)cc2)c1,-21.6%,1.2,26.9%,-1.0%,-0.5%,-6.9%
COc1cc(-c2ccc(Nc3ccccc3C(=O)O)c(OC)c2)ccc1Nc1ccccc1C(=O)O,5.62µM*,-89.2*,35.5µM*,16.8µM*,-4.2%,u
COc1cc(/C=N/O)ccc1OCc1ccccc1Cl,-22.0%,16.0,17.1%,-15.5%,-17.1%,-11.1%
CN(C)/C=C1\C(=O)ON=C1c1ccccc1,-1.5%,-1.5,23.2%,-6.6%,-3.7%,-8.1%
O=C(CSc1nnc(CNC(=O)c2c(F)cccc2F)o1)NCc1ccc2c(c1)OCO2,x,3.3,x,-4.6%,x,x
COc1ccc(NC(=O)CN(C)C(=O)CSCc2c(C)noc2C)cc1,10.3%,-3.8,-1.1%,-11.2%,-5.2%,-7.5%
NS(=O)(=O)c1ccc(NC(=O)N2c3ccccc3Sc3ccccc32)cc1,50.1µM*,x,13.4%,2.5%,2.6%,-24.6%
C#CCOCCOCCOCCNc1nc(N2CCN(C(=O)CCCCCCCCCCNC(=O)[C@H]([C@@H](C)CC)n3cc(CCCCN=C(N)N)nn3)CC2)nc(N2CCN(C(=O)CCCCCCCCCCNC(=O)[C@@H]([C@H](C)O)n3cc(C)nn3)CC2)n1,u,-84.0*,u,0.4%,-15.9%,56.2µM*
CCc1cccc(C)c1Nc1c(-c2ccsc2)nc2ncccn12,u,x,-0.4%,x,-5.2%,-35.3%
Cc1cccc(N2C(=O)N(CC(=O)C(C)(C)C)c3ccccc3S2(=O)=O)c1C,-7.0%,x,8.1%,x,-10.7%,-17.0%
CCC(=O)OC1=C(C(C)=O)N(Cc2ccccc2)S(=O)(=O)c2ccccc21,-30.4%,x,28.4%,x,-4.2%,50.1µM*
CC1NC(=O)NC1CCCCCC(=O)NCCc1ccccc1 (stereo not drawn),0.891µM*,x,u,-11.6%,-23.3%,3.55µM*
O=C(CN1C(=O)/C(=C/c2ccco2)SC1=S)Nc1ccc(O)c(C(=O)O)c1,44.7µM*,u,41.5%,u,-35.2%,u
Cc1ccc(N=Nc2ccc(O)cc2)c(Br)c1,44.7µM*,13.0,u,-6.7%,-16.1%,35.5µM*
O=C(NCC1CCCO1)c1cc(-c2ccccc2F)no1 (stereo not drawn),-8.3%,3.7,29.6%,-13.7%,-5.7%,-9.0%
Cc1ccsc1/C=C/C1=NCCCN1C,-15.2%,-1.2,47.3%,-1.9%,-4.2%,-4.8%
